# Results from PubChem BioAssay (NCI).
# Values joined by “and” are separate entries in the source; they are usually repeats but may differ in a detail not shown here. Equal entries are not always repeated. The panel holds about 83,000 compounds, 20% with a hit somewhere; the sample as a whole holds those more often.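 A percent growth of 40 corresponds to 60% growth inhibition; 0 means no net growth; -100 means all cells died. Active threshold: below 10.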 A number with no mark means an inactive call. Active and inactive are the calls of the source.
# Test system: MDA-MB-468 breast
# Experiment: NCI-60 one-dose screen, 48 h (100 = growth as untreated, 0 = no growth, -100 = all killed)
# Details: 10 µM unless noted
row,Structure (SMILES),growth
1,O=C(O)CNC1=C(Cl)C(=O)c2ccccc2C1=O,109%
2,COc1cc(/C=N/NC(=O)c2ccccc2Nc2cccc(C(F)(F)F)c2)cc(OC)c1OC,-20.8% (active)
3,O=C(Nc1ccncc1)C(=O)c1cn(S(=O)(=O)c2ccc(Cl)cc2)c2ccccc12,19.7%
4,Cc1cccc(/C=C\C(=O)c2ccccc2)c1,105% and 99%
5,COc1ccc(/C=N/Nc2c3ccccc3nc3ccccc23)cc1,73.7%
6,CCOc1ccc(N2C(=O)CCSC2=S)cc1,97.1%
7,CCC(=C(c1ccc(OCCN2CCCC2)cc1)c1ccc(OCCN2CCCC2)cc1)c1ccc(Cl)cc1,-53.5% (active)
8,COc1ccc(-c2nc(-c3cc(OC)cc(OC)c3)[nH]c2-c2ccc(OC)cc2)cc1,31.4%
9,O=C(Nc1ccc(F)cc1)Nc1ccc(Br)c(C(F)(F)F)c1,-5.88% (active)
10,C#Cc1nc(C2=C(C)/C(=N/OCc3ccccc3)CC2)cs1,54.5%
11,Nc1nc(N(Cc2ccccc2)c2ccccc2)c2cn[nH]c2n1,33.3%
12,COC(=O)/C(CCC=C(C)C)=C1\[C@@H](OC(C)=O)C[C@@]2(C)[C@H]1CC(=O)N[C@H]1[C@@]3(C)CCNC(=O)[C@@H](C)[C@@H]3CC[C@@]12C,99.7%
13,Cn1ncc2cc3c(Nc4ccc(Cl)cc4)cccc3nc21,79%
14,O=C1Nc2ccc(Br)cc2/C1=N\N=C/c1cn(Cc2ccccc2)c2ccccc12,-43% (active)
15,Cc1ccc(-c2cc(C(=O)N3N=C(c4ccc(N)cc4)CC3c3ccc(Cl)cc3)c3ccccc3n2)cc1 (stereo not given),14.1%
16,Nc1c(C(=O)Nc2cccc(Cl)c2)sc2nc3c(cc12)CCCC3,74.2%
17,Nc1ccc(F)c(Cl)c1F,92.5%
18,O=S(=O)(NCCNc1nccc(-c2c(-c3cccc(F)c3)nc3sccn23)n1)c1ccc(Cl)cc1,64.5%
19,COc1ccc(/C(C)=C(\c2ccc(Cl)cc2)c2ccc(OCCN3CCCC3)cc2)cc1,57.8%
20,COc1ccc(C(OCC2OC(n3ccc(NC(=O)c4ccccc4)nc3=O)C(O)C2O)(c2ccccc2)c2ccccc2)cc1 (stereo not given),45.9%

row,Structure (SMILES),growth
1,Cc1cc(C)c(N)c(Br)c1,104% and 107%
2,CC(=O)OCC1CCC(COC(C)=O)CC1 (stereo not given),110%
3,Cc1ccc(-c2nc3ccccc3c(=O)n2/N=C/c2cccc3ccccc23)cc1,80.9%
4,COc1c(O)c(O)cc2c3c(oc12)CC(c1ccc2c(c1)OCO2)CC3=O (stereo not given),79.9%
5,CN1CCC[C@]2(C)[C@H]3CC[C@@H]4[C@@H]5[C@H]6OC[C@@]5(CCC6(C)C)CC[C@@]4(C)[C@]3(C)CC[C@H]2C1(C)C,82%
6,CN(C)CC1C(=O)O[C@H]2[C@H]1CC/C(COC(=O)NCc1ccc(Cn3c(=O)sn(CCCI)c3=O)cc1)=C\CC[C@@]1(C)O[C@@H]21 (stereo not given in full),-73.3% (active)
7,O=C(N/N=C(\CS(=O)(=O)c1ccccc1)c1cc2ccccc2oc1=O)c1ccccc1,117%
8,O=C(CCCCC1CCSS1)Nc1ncnc2n[nH]c(-c3ccc(Oc4ccccc4)cc3)c12 (stereo not given),95.9%
9,O=C(c1c[nH]c2ccccc12)c1n[nH]c(=S)n1-c1ccc([N+](=O)[O-])cc1,106%
10,COC(=O)C1=C(C)C(=O)CC1,110%
11,ON1CCCC1,108%
12,CC(C)N1CCN(c2ccncc2S(=O)(=O)N2CCN(C)CC2)CC1,94.3%
13,O=C1CCCc2nc3sc4c(=O)n(-c5ccccc5Cl)nnc4c3cc21,85.9%
14,Nc1c(C(=O)Nc2cccc3ccccc23)sc2nc3c(cc12)CCCCC3,37.1%
15,NNC(=S)N/N=C/c1ccccn1,8.55% (active)
16,NC1=CC(=O)c2ccccc2C1=O,96.2%
17,CCCCCCNC(=O)Oc1ccc(/C(=C(/C)Cc2ccc(OC)cc2)c2ccc(OCCN(C)C)cc2)cc1,62.9%
18,CNS(=O)(=O)c1cccc(-c2ccc3c4c(n(C)c(=O)c3c2)-c2ccccc2C4=O)c1,83.4%
19,O=C1C=C(C(O)c2ccc(O)cc2)C(=O)c2ccccc21 (stereo not given),111%
20,O=C(O)c1cccc(-n2ncc(Cl)c(Cl)c2=O)c1,74.5%
